The supplement of paper PMC6555819

Each sequence was assayed on PPARg homodimer (NR concentration 180 nM) (assay: PBM binding z-score (relative to random genomic background probes); higher = stronger binding; sequences stand for … in GC…GCGATTGACAGCGTAGAATGAAGG).
How it was run: (§1)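 Ligand-free nuclear receptor dimers were applied to custom Agilent 4×180K protein-binding microarrays whose double-stranded probes carried direct-repeat seeds, single-nucleotide variants, half-site ablations and random human genomic background sequences in 34-nt variable regions. Incubation lasted 1 h. Binding z-scores were computed against the random background probes from regression-normalized fluorescence.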
Sequence CCTACTGGGTCATCAGGTCATTGATATCAACGTT has a PBM binding z-score of 3.28.
TAGACTAGGTCATGGGCCAGTATACCACGCGAAC was tested, and the PBM binding z-score was 1.38.
TCTTGTAAATCAAGCAGGTTAAGAAAGCCTGAGT showed a PBM binding z-score of -0.337.
TCATATAGCTAATACAGGTGAAAGTCGGCATCTA showed a PBM binding z-score of 0.511.
GTAGACAGGTGAAACGCAGGTAACTCAGGGTGGC was tested, and the PBM binding z-score was -0.292.
Work on CAGCCTAGGTCAGGGCCAGTATCGGAGGAACGTT yielded a PBM binding z-score of 0.632.
Sequence ATCTCTAGGTAAGACTCTGTTCAGTGAAGAACGC has a PBM binding z-score of 0.889.
Sequence TCGAGTAGGTTAGGTGCATTCAGAATGGCGTCGA has a PBM binding z-score of -0.132.
Sequence TCATCTAGGTAAATGCTAGGTGAAAGTCCGATCT has a PBM binding z-score of 0.213.
Sequence CCGAGTAGGTTATGCGGCATTCAGGCAACGGTGA has a PBM binding z-score of 0.671.
For TCTTGTAGATCAACAGGATGTTAAGAAAGATCGA, the PBM binding z-score was -0.565.
TCGAGTAGGTCAGTCGGGGCATTCAGCCAACATA showed a PBM binding z-score of 1.14.
Work on CCTACTGGGCCAAAAAGGTTATTGATGCCGATAA yielded a PBM binding z-score of 0.601.
In the case of CGTCCAAGGTCACAGGTCAGTGAAGAGATGACGG, the PBM binding z-score was 2.75.
In the case of TCATATAGGTAGAAGGTGAAAGTCGGTGTGGTAA, the PBM binding z-score was 1.59.
With ATCGAAAGGTCGAGGTAAGTATAGAGAAAGGGAA the PBM binding z-score was 1.24.
For CGTCCAAGGTCAGCAGGTCAGTGAGAGCGACGTG, the PBM binding z-score was 3.25.
TCATATAGGGAAAAGGTGAAAGTCGGTGTGGTAA gave a PBM binding z-score of 1.68.
ACTATTAGTTGACTTAGGGCAACCAATACGACGC showed a PBM binding z-score of 0.6.
With ACTAGCAGGCCAAGCGTCACTCAAGATTAGTCCG the PBM binding z-score was -0.388.
AATACAGGGTCATCGTAGGCCTGAGTACGCACAG gave a PBM binding z-score of 2.11.
ACTATTAGTTGACTTATGGCAACCGATACGACGC gave a PBM binding z-score of 0.983.
TTACCAAGGTGAGCTGAGGTCGTTGGTCCAACTC was tested, and the PBM binding z-score was -0.363.
CCTACTGGGCCATTCAGAGTTCATTGATCATATG gave a PBM binding z-score of 0.849.
TCTTGTAGATCAACAGGAGGTTAAGAAAGATCGA showed a PBM binding z-score of 0.0227.
AGAATGAGGTTATACGTAGAGCAGGGAAGAAAGT was tested, and the PBM binding z-score was 1.79.
With ACTAGTTGGTCAGCTGAGTTCACACACAATTCGG the PBM binding z-score was 0.775.
For CAGCCTAGGTCAGGCCCAGTATAGGAGGAACGTT, the PBM binding z-score was 0.325.
CGTCCAAGGTCATAGGAGGTCAGTGCAGACAGAT showed a PBM binding z-score of 4.86.
For GTACCAAGGTCAATAGGTCGTTGATGAGTAGGCG, the PBM binding z-score was 2.8.
For ATCTCTAGTTAAGACTCAGTTCAGTGAAGAACGC, the PBM binding z-score was 1.07.
In the case of CCTAGCAGGCCAATCTGGGTAACTCAAGGCTTGA, the PBM binding z-score was -0.78.
Work on GCTAGTTGGTCAGTAAAAGGCCACACACCGGTCG yielded a PBM binding z-score of 0.58.
CCTAGTTGGTCAGGAGGTCACACACCGGATATGA showed a PBM binding z-score of 3.9.
Work on CCTCGGAGGACAACTGGAGGTCAGAGCTGCCAGA yielded a PBM binding z-score of 2.05.
Sequence ATATGTAGGTTAGCTGGGATCATTCAGACTAGGC has a PBM binding z-score of 0.83.
AGTCAAAGTGCAGGACGAGGTAACGTAAAGCACG showed a PBM binding z-score of -0.0962.
GCAGACAGGTGAAACGCAGGTAGCTCAGGGTGGC was tested, and the PBM binding z-score was -0.599.
With AGCGAAAGGTCGACGAGGTGAGTATACACCGTTT the PBM binding z-score was 1.07.
With TACCCTAGGTCAGATCGGGCCAGTATACGCTATA the PBM binding z-score was 0.849.

These sequences were tested on PXR:RXRa (NR concentration 270 nM, RXRa partner concentration 90 nM) in the same assay as above.
How it was run: as §1
Work on CCTACTGGGTCATCAGGTCATTGATATCAACGTT yielded a PBM binding z-score of 3.76.
Sequence TAGACTAGGTCATGGGCCAGTATACCACGCGAAC has a PBM binding z-score of 1.04.
Sequence TCTTGTAAATCAAGCAGGTTAAGAAAGCCTGAGT has a PBM binding z-score of 0.678.
TCATATAGCTAATACAGGTGAAAGTCGGCATCTA showed a PBM binding z-score of 0.475.
Sequence GTAGACAGGTGAAACGCAGGTAACTCAGGGTGGC has a PBM binding z-score of -0.0707.
In the case of CAGCCTAGGTCAGGGCCAGTATCGGAGGAACGTT, the PBM binding z-score was 0.107.
ATCTCTAGGTAAGACTCTGTTCAGTGAAGAACGC showed a PBM binding z-score of -0.0649.
In the case of TCGAGTAGGTTAGGTGCATTCAGAATGGCGTCGA, the PBM binding z-score was 0.0438.
TCATCTAGGTAAATGCTAGGTGAAAGTCCGATCT was tested, and the PBM binding z-score was 0.375.
For CCGAGTAGGTTATGCGGCATTCAGGCAACGGTGA, the PBM binding z-score was -0.0535.
Sequence TCTTGTAGATCAACAGGATGTTAAGAAAGATCGA has a PBM binding z-score of 0.147.
TCGAGTAGGTCAGTCGGGGCATTCAGCCAACATA showed a PBM binding z-score of 1.71.
With CCTACTGGGCCAAAAAGGTTATTGATGCCGATAA the PBM binding z-score was 0.934.
In the case of CGTCCAAGGTCACAGGTCAGTGAAGAGATGACGG, the PBM binding z-score was 4.99.
TCATATAGGTAGAAGGTGAAAGTCGGTGTGGTAA showed a PBM binding z-score of 0.746.
For ATCGAAAGGTCGAGGTAAGTATAGAGAAAGGGAA, the PBM binding z-score was 2.31.
CGTCCAAGGTCAGCAGGTCAGTGAGAGCGACGTG was tested, and the PBM binding z-score was 3.75.
Work on TCATATAGGGAAAAGGTGAAAGTCGGTGTGGTAA yielded a PBM binding z-score of 1.21.
Work on ACTATTAGTTGACTTAGGGCAACCAATACGACGC yielded a PBM binding z-score of 0.385.
Sequence ACTAGCAGGCCAAGCGTCACTCAAGATTAGTCCG has a PBM binding z-score of -0.885.
For AATACAGGGTCATCGTAGGCCTGAGTACGCACAG, the PBM binding z-score was 4.23.
ACTATTAGTTGACTTATGGCAACCGATACGACGC gave a PBM binding z-score of 0.367.
TTACCAAGGTGAGCTGAGGTCGTTGGTCCAACTC was tested, and the PBM binding z-score was 4.68.
For CCTACTGGGCCATTCAGAGTTCATTGATCATATG, the PBM binding z-score was 4.72.
In the case of TCTTGTAGATCAACAGGAGGTTAAGAAAGATCGA, the PBM binding z-score was 0.753.
Work on AGAATGAGGTTATACGTAGAGCAGGGAAGAAAGT yielded a PBM binding z-score of 1.13.
With ACTAGTTGGTCAGCTGAGTTCACACACAATTCGG the PBM binding z-score was 5.66.
CAGCCTAGGTCAGGCCCAGTATAGGAGGAACGTT gave a PBM binding z-score of -0.0342.
Work on CGTCCAAGGTCATAGGAGGTCAGTGCAGACAGAT yielded a PBM binding z-score of 6.81.
GTACCAAGGTCAATAGGTCGTTGATGAGTAGGCG gave a PBM binding z-score of 4.09.
Sequence ATCTCTAGTTAAGACTCAGTTCAGTGAAGAACGC has a PBM binding z-score of 1.23.
For CCTAGCAGGCCAATCTGGGTAACTCAAGGCTTGA, the PBM binding z-score was -0.754.
With GCTAGTTGGTCAGTAAAAGGCCACACACCGGTCG the PBM binding z-score was -0.0291.
With CCTAGTTGGTCAGGAGGTCACACACCGGATATGA the PBM binding z-score was 4.41.
In the case of CCTCGGAGGACAACTGGAGGTCAGAGCTGCCAGA, the PBM binding z-score was 2.52.
Sequence ATATGTAGGTTAGCTGGGATCATTCAGACTAGGC has a PBM binding z-score of 1.21.
With AGTCAAAGTGCAGGACGAGGTAACGTAAAGCACG the PBM binding z-score was -0.156.
Work on GCAGACAGGTGAAACGCAGGTAGCTCAGGGTGGC yielded a PBM binding z-score of -0.573.
AGCGAAAGGTCGACGAGGTGAGTATACACCGTTT showed a PBM binding z-score of 2.86.
With TACCCTAGGTCAGATCGGGCCAGTATACGCTATA the PBM binding z-score was 1.37.
